The text below walks through data of ChEMBL document CHEMBL1961873, “Compounds: GSK PKIS; Assays: Nanosyn kinase panel” (2012).

The target of assay [1] is Casein kinase I isoform gamma-2 (Homo sapiens) (UniProt P78368). Particulars: at 1 µM.
The target of assay [2] is Casein kinase I isoform gamma-3 (Homo sapiens) (UniProt Q9Y6M4). Particulars: at 0.1 µM.
Assay [3] shares this target. Particulars: at 1 µM.
Assay [4] has as its target Cyclin-dependent kinase 1 (Homo sapiens) (UniProt P06493). Particulars: at 0.1 µM.
For assay [5] the target is unchanged. Particulars: at 1 µM.
For assay [6], the target named is Cyclin-dependent kinase 2 (Homo sapiens) (UniProt P24941). Particulars: at 0.1 µM.
Assay [7] has the same target. Particulars: at 1 µM.
The target is the same in assay [8]. Particulars: at 0.1 µM. The source holds these as a separate data set.
For assay [9] the target is unchanged. Particulars: at 1 µM. This is another data set of the same source.
Assay [10] addresses T1, CDK3/Cyclin E (Homo sapiens) (UniProt P24864+Q00526). Particulars: at 0.1 µM.
The target of assay [11] is T1, CDK3/Cyclin E (Homo sapiens). Particulars: at 1 µM.
Assay [12] addresses Cyclin-dependent kinase 4 (Homo sapiens) (UniProt P11802). Particulars: at 0.1 µM.
The target is the same in assay [13]. Particulars: at 1 µM.
The target of assay [14] is Cyclin-dependent kinase 5 (Homo sapiens) (UniProt Q00535). Particulars: at 0.1 µM.
Sequence of Cyclin-dependent kinase 5 (Homo sapiens) (Q00535 whole entry, looked up): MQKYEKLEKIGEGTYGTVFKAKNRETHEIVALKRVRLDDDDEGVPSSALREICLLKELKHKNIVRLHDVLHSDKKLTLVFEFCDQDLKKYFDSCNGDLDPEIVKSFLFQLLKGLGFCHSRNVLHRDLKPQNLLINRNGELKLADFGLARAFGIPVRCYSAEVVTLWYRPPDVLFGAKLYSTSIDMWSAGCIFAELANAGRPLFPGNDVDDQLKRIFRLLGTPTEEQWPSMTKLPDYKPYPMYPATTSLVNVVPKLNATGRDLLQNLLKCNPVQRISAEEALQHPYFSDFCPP
Assay [15] has the same target. Particulars: at 1 µM.
For assay [16], the target named is Cyclin-dependent kinase 6 (Homo sapiens) (UniProt Q00534). Particulars: at 0.1 µM.
Sequence of Cyclin-dependent kinase 6 (Homo sapiens) (Q00534 whole entry): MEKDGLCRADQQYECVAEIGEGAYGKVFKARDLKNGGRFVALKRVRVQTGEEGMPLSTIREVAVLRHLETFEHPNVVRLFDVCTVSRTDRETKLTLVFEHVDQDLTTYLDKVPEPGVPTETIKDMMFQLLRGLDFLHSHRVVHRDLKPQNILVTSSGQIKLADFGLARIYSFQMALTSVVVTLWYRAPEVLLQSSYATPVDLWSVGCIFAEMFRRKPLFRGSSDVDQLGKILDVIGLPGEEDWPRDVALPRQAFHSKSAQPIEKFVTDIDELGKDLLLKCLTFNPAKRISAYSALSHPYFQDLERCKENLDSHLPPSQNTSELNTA
The target is the same in assay [17]. Particulars: at 1 µM.
The target of assay [18] is Dual specificity protein kinase CLK2 (Homo sapiens) (UniProt P49760). Particulars: at 0.1 µM.
Sequence of Dual specificity protein kinase CLK2 (Homo sapiens) (P49760 whole entry, looked up): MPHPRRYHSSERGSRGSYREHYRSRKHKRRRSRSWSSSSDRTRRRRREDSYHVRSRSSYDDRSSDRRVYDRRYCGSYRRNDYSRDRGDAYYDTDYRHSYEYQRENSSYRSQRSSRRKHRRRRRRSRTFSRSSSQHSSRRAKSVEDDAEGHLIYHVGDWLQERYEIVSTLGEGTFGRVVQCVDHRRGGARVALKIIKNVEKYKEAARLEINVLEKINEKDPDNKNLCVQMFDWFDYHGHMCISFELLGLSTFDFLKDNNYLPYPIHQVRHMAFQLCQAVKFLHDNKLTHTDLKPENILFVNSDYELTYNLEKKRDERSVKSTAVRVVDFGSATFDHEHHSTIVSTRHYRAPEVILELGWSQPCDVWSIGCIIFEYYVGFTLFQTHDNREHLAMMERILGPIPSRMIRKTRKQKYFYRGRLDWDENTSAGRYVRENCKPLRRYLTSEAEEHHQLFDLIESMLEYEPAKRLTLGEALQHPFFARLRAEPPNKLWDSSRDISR
The target is the same in assay [19]. Particulars: at 1 µM.
The target of assay [20] is Dual specificity protein kinase CLK3 (Homo sapiens) (UniProt P49761). Particulars: at 0.1 µM.
Sequence of Dual specificity protein kinase CLK3 (Homo sapiens) (P49761 whole entry, looked up): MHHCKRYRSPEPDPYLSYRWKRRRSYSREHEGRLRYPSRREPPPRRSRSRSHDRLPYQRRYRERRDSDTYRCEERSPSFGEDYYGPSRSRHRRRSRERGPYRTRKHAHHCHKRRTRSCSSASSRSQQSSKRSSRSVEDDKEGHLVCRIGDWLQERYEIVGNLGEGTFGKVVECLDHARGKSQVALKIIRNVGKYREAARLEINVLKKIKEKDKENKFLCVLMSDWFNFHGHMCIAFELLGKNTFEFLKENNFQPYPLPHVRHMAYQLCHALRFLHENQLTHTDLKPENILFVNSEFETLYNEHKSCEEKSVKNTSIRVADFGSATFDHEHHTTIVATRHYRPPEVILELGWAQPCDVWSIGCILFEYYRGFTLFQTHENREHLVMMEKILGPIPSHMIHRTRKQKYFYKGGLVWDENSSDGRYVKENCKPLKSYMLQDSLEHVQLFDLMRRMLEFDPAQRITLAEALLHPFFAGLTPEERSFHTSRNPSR

Sequence of Casein kinase I isoform gamma-2 (Homo sapiens) (P78368 whole entry, looked up, canonical isoform): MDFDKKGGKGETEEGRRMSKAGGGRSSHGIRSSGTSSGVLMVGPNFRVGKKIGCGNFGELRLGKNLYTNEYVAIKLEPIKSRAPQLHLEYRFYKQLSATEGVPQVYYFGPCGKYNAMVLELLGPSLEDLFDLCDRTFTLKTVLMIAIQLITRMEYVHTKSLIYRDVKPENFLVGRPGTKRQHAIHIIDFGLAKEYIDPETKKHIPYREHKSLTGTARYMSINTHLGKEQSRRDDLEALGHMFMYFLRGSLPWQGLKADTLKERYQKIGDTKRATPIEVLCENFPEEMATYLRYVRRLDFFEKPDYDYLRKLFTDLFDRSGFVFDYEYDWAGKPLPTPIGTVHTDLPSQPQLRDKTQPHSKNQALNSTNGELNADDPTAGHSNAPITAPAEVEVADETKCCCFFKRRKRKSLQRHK
Sequence of Casein kinase I isoform gamma-3 (Homo sapiens) (Q9Y6M4 whole entry, looked up, canonical isoform): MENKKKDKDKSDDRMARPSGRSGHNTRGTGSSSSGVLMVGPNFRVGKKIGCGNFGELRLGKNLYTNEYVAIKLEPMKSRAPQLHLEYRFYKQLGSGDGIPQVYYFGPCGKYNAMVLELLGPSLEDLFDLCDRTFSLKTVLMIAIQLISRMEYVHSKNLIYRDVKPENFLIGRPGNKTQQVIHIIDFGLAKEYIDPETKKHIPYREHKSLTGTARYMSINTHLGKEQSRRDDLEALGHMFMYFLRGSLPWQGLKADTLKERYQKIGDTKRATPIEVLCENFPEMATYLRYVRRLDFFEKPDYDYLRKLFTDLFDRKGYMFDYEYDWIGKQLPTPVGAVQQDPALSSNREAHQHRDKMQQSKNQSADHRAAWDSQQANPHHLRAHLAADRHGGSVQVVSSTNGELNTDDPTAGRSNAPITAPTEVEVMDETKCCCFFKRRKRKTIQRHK
T1 sequence (P24864 whole entry, looked up): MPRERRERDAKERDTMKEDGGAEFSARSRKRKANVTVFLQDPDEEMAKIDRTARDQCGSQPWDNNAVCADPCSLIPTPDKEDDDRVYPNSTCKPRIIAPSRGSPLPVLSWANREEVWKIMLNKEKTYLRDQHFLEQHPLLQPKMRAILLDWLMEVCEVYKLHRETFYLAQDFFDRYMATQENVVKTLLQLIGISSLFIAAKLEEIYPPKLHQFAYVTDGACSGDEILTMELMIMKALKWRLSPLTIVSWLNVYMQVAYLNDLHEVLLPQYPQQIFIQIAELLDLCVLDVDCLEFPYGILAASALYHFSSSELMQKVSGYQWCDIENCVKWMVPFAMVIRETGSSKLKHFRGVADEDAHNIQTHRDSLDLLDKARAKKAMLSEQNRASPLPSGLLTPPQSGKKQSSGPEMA
T1 sequence (Q00526 whole entry, looked up): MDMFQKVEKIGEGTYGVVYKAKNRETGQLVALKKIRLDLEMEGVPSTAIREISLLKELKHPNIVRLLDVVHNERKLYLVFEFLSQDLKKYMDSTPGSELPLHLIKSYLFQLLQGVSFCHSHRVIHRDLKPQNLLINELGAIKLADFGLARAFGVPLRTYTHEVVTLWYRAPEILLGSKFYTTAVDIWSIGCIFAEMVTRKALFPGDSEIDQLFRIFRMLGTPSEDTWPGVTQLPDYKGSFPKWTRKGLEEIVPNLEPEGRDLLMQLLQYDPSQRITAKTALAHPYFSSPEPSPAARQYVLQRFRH
Sequence of Cyclin-dependent kinase 1 (Homo sapiens) (P06493 whole entry, looked up): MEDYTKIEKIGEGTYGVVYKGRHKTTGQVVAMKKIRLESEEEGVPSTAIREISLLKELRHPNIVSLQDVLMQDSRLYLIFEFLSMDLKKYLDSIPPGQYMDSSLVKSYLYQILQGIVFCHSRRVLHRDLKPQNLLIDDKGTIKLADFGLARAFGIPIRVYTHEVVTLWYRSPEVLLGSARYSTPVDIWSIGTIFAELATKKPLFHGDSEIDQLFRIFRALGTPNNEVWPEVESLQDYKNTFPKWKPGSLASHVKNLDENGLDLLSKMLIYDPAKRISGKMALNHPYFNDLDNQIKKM
Sequence of Cyclin-dependent kinase 4 (Homo sapiens) (P11802 whole entry): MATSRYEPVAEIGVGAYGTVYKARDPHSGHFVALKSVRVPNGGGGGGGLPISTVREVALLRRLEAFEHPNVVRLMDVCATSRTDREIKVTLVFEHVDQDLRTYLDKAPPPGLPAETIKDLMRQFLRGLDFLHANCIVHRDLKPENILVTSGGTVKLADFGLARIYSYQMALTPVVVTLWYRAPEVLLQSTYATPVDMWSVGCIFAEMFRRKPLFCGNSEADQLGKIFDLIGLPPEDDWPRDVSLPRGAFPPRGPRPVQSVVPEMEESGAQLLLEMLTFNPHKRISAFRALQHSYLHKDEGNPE

Turning to `COc1cc2c(cc1Nc1nc(Nc3ccsc3C(N)=O)c3cc[nH]c3n1)N(C(=O)CN(C)C)CCC2(C)C`, the inhibition was found to be 20.6% in [1]; 4.29% in [2]; 24.3% in [3]; 2.56% in assay [4]; 6.04% in assay [5]; 3.04% in [6]. Besides, the inhibition in [7] was -0.79%; in [8], 8.82%; in [9], 10.2%; in [10], 8.96%; in assay [11], -1.09%; in [12], 5.42%. Moreover, the inhibition is 8.61% in assay [13]; 6.36% in [14]; 7.33% in [15]; 1.59% in [16]; 9.92% in assay [17]; 29% in assay [18]. Moreover, the inhibition in [19] came out at 79.5%; in assay [20], 2%.
Consider `CN1CCC(n2cnc(-c3ccc(F)cc3)c2-c2ccnc(N)n2)CC1`, for which the inhibition in assay [1] turned out to be 4.69%; in [2], 0.53%; in assay [3], 10.3%; in assay [4] it was 0.23%; in [5], 2%; in [6] it was 0.76%. Besides, the inhibition is 1.07% in assay [7]; 1.45% in assay [8]; 2.89% in assay [9]; 1.57% in assay [10]; -0.17% in [11]; 0.29% in [12]. The inhibition worked out at 1.34% in assay [13]; 0.36% in [14]; 1.02% in assay [15]; 1.87% in [16]; 0.65% in assay [17]; 2.8% in [18]. Besides, the inhibition in assay [19] amounted to 13.8%; in [20], 0.99%.
For the compound `Fc1cccc(COc2ccc(Nc3ncnc4sc(-c5ccco5)cc34)cc2Cl)c1`, the inhibition was 4.82% in assay [1]; 3.95% in [2]; 3.97% in [3]; -1.09% in assay [4]; 1.41% in [5]; 2.79% in assay [6]. For the same compound, the inhibition in assay [7] was 2.68%; in assay [8], 3.66%; in [9] it was 6.69%; in [10], -0.59%; in assay [11], -1.8%; in assay [12], 3.4%. The inhibition in assay [13] was 5.13%; in [14], -0.01%; in assay [15] it was 2.77%; in assay [16], 0.43%; in assay [17], -0.36%; in assay [18], 1.15%. Further, the inhibition in assay [19] is -0.23%; in [20], 0.59%.
Take `COc1ccc(-c2oc3ncnc(N)c3c2-c2ccc(NC(=O)Nc3cc(C(F)(F)F)ccc3F)cc2)cc1`: the inhibition was 1.65% in assay [1]; 0.82% in [2]; 3.84% in assay [3]; 0.92% in assay [4]; 7.71% in assay [5]; 1.73% in assay [6]. In addition, the inhibition in assay [7] was 28.1%; in [8], 4.28%; in [9], 28.8%; in assay [10], 4.83%; in assay [11] it was 42.4%; in assay [12], 3.09%. In addition, the inhibition in [13] turned out to be 5.04%; in [14] it was 1.02%; in assay [15], 4.32%; in [16], 3.24%; in assay [17], 3.67%; in [18], 3.66%. The inhibition is 26.6% in assay [19] and 1.97% in assay [20].
As to `CC(C)(CO)CNC(=O)c1ccc2c(c1)/C(=N/Nc1ccc(S(N)(=O)=O)cc1)C(=O)N2`, the inhibition is 3.6% in assay [1]; 1.31% in assay [2]; 8.37% in assay [3]; 37.2% in assay [4]; 74.8% in assay [5]; 87.3% in [6]. Further, the inhibition is 93.6% in [7]; 68.4% in [8]; 81.2% in assay [9]; 48.5% in assay [10]; 88.5% in assay [11]; 13.6% in assay [12]. Further, the inhibition was found to be 54.6% in assay [13]; 40.6% in assay [14]; 75.1% in assay [15]; 9.84% in [16]; 59.1% in [17]; 11.8% in assay [18]. Besides, the inhibition in [19] was 61.9%; in [20] it was -0.48%.
`CCNC(=O)O[C@H]1CN[C@H](C#Cc2cc3ncnc(Nc4ccc(OCc5cccc(F)c5)c(Cl)c4)c3s2)C1`: the inhibition in [1] turned out to be 2.86%; in [2], 3.84%; in [3] it was 0.57%; in assay [4], 0.57%; in assay [5], 2.13%; in [6], 2.63%. For the same compound, the inhibition in [7] was -0.72%; in [8] it was 2.61%; in [9] it was 3.62%; in assay [10], 1.08%; in assay [11] it was 0.27%; in assay [12] it was 2.39%. Also, the inhibition amounted to 3.42% in assay [13]; 0.38% in assay [14]; 1.78% in assay [15]; 9.65% in assay [16]; 9.16% in assay [17]; 1.63% in [18]. The inhibition in assay [19] turned out to be 2.34%; in assay [20], 0.76%.
`CS(=O)(=O)CCNCc1coc(-c2ccc3ncnc(Nc4ccc(OCc5ccccc5)cc4)c3c2)c1`: the inhibition in assay [1] stood at 1.86%; in assay [2], 1.74%; in [3], 1.31%; in [4], 2.51%; in assay [5], 1.71%; in assay [6], 2.91%. In addition, the inhibition is 2.02% in [7]; 1.53% in assay [8]; 3.24% in [9]; -3.62% in assay [10]; -1.98% in [11]; 1.27% in assay [12]. Also, the inhibition in assay [13] amounted to 3.49%; in assay [14], 0.65%; in assay [15] it was 2.1%; in assay [16], 0.39%; in [17], 3.6%; in assay [18], 3.24%. Also, the figures for the inhibition in [19] and in assay [20] were 1.86% and -0.2%, respectively.
Turning to `CN(C)CCOc1ccc(-c2nc(-c3ccncc3)c(-c3ccc4c(c3)CC/C4=N\O)[nH]2)cc1`, the inhibition in assay [1] worked out at 4.12%; in assay [2], 3.08%; in [3] it was 3.59%; in [4] it was 1.59%; in [5], 5.87%; in [6], 1.86%. Also, the inhibition in assay [7] is 11.1%; in assay [8] it was 6.01%; in assay [9], 7.95%; in assay [10] it was 3.78%; in assay [11] it was -2.98%; in [12], 2.94%. The inhibition in [13] is 6.21%; in assay [14], 2.41%; in assay [15], 5.88%; in assay [16], 7.36%; in assay [17] it was 9.02%; in [18] it was -1.13%. The inhibition in assay [19] was found to be 2.18%; in [20] it was 1.97%.
As to `COc1cc(/C=N/Nc2ncnc3[nH]ncc23)ccc1O`, the inhibition in assay [1] was determined as 25.1%; in assay [2], 3.84%; in assay [3], 20%; in [4], 2.77%; in assay [5], 15.8%; in assay [6], 3.26%. The inhibition is 28.3% in [7]; 4.7% in [8]; 13.9% in assay [9]; 1.56% in [10]; 6.95% in [11]; 2.99% in [12]. Further, the inhibition came out at 5.18% in assay [13]; 2.93% in assay [14]; 16.3% in [15]; 10.4% in [16]; 15.9% in assay [17]; 2.37% in assay [18]. In addition, the inhibition came out at 28.6% in assay [19] and 2.85% in assay [20].
As for `COc1cc2ncn(-c3cc(OCc4ccccc4C(F)(F)F)c(C(=O)N(C)C)s3)c2cc1OC`, the inhibition is 0.02% in assay [1]; -1.27% in assay [2]; 0.6% in [3]; 0.2% in assay [4]; 1.91% in [5]; 1.29% in [6]. Further, the inhibition was -0.21% in assay [7]; -0.22% in assay [8]; 0.54% in assay [9]; 1.54% in [10]; -0.96% in [11]; 1.04% in [12]. The inhibition is 1.39% in [13]; 0.01% in assay [14]; -0.22% in assay [15]; -1.98% in [16]; -0.75% in assay [17]; -0.32% in assay [18]. Also, the results for the inhibition in assay [19] and in assay [20] were 2.04% and 0.46%, respectively.
As to `CC1=C(C(=O)Nc2cc(Cl)c3[nH]ncc3c2)C(c2ccc(C(F)(F)F)cc2)CC(=O)N1` (stereo not given), the inhibition is 3.61% in assay [1]; 1.59% in assay [2]; 2.92% in assay [3]; -0.73% in [4]; 1.81% in assay [5]; -0.94% in [6]. Besides, the inhibition amounted to 9.38% in assay [7]; 2.4% in assay [8]; 7.57% in assay [9]; 2.08% in assay [10]; 0.3% in [11]; 2.42% in assay [12]. In addition, the inhibition in [13] is 3.48%; in assay [14], 0.48%; in assay [15], 1.62%; in assay [16], -4.7%; in assay [17] it was -0.24%; in [18], 1.17%. Also, the inhibition in [19] was 4.84%; in assay [20], 1.15%.
For the compound `c1ccc(COc2ccc(Nc3ncnc4ccc(-c5ccco5)cc34)cc2)cc1`, the inhibition in assay [1] is 0.91%; in assay [2], 0.33%; in assay [3] it was 1.68%; in [4], 0.19%; in assay [5], 2.26%; in assay [6], 1.69%. In addition, the inhibition in assay [7] is 1.48%; in assay [8] it was 0.66%; in assay [9], 2.25%; in assay [10] it was 0.53%; in [11], -1.75%; in assay [12], -0.08%. Further, the inhibition in assay [13] was 2.95%; in [14], 0.18%; in [15], 1.53%; in assay [16], -2.29%; in assay [17] it was -1.6%; in assay [18] it was 0.31%. For the same compound, the inhibition in assay [19] and in assay [20] was -0.79% throughout.
Turning to `CC(C)COC(=O)c1ccc2c(c1)/C(=C/Nc1ccc(S(N)(=O)=O)cc1)C(=O)N2`, the inhibition is 14.2% in assay [1]; -3.31% in assay [2]; 20.6% in [3]; 36.9% in assay [4]; 75.5% in assay [5]; 82% in [6]. Besides, the inhibition in assay [7] was found to be 86.6%; in assay [8] it was 66.2%; in [9], 82.7%; in [10] it was 43.8%; in [11], 90.8%; in [12], 24.7%. The inhibition in [13] worked out at 66.7%; in assay [14], 49.8%; in assay [15] it was 79.6%; in [16], 21.5%; in assay [17] it was 68.6%; in assay [18], 19.2%. The results for the inhibition in assay [19] and in [20] were 72.2% and -0.32%, respectively.
As for `COc1ccc2c(-c3ccnc(Nc4cccc(OC(F)(F)F)c4)n3)cnn2n1`, the inhibition is 7.44% in assay [1]; 4.96% in assay [2]; 6.47% in assay [3]; 5.27% in assay [4]; 41.2% in assay [5]; 11.1% in [6]. Also, the inhibition in [7] worked out at 60.1%; in assay [8] it was 14.8%; in assay [9], 57%; in assay [10], 3.19%; in [11], 20.3%; in assay [12], 3.8%. In addition, the inhibition in assay [13] was 18%; in assay [14] it was 5.51%; in assay [15], 36.3%; in assay [16] it was 9.65%; in [17], 14.6%; in assay [18], 95.4%. For the same compound, the inhibition in [19] was found to be 98.3%; in assay [20], 13.2%.
